HCMV inh – inhibitors of human cytomegalovirus; 410,000 tested, 4.5% active; AID 1259415; activity change, negative = inhibition, % at 57.5 µM; HFF cells, HCMV-luciferase reporter, 72 h; hits give low values; in the data active = activity change below about -60%; inconclusive = no clear call, values can overlap the other calls; inactive = above about -39%
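Luciferase read-out from HCMV-luciferase-infected HFFs (MOI 1 PFU/cell) 72 h post infection at 37C; compounds added after 16 h cell attachment; activity normalized between buffer-only basal and Salinomycin (10uM) inhibitor controls.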
HCV inh – blocks hepatitis C virus; Huh7.5.1 HCVcc-Cre infection, luciferase reporter, 44 h; Potency, µM (doses to about 41.8 µM), for the others: at the highest dose activity change, negative = inhibition, most hits filed as inhibitors; 340,000 tested, 3.4% active; active = well fitted inhibition curve with a large enough effect; inconclusive = small, poorly fitted or top-dose-only effect, or another doubt; inactive = no such curve, though single readings can be large or run the other way; note: potency is the fitted concentration of half-maximal effect
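Cells seeded at 1,000/well and cultured 4 h, then compounds added followed by HCVcc-Cre virus (~0.5 moi). After 44 h further culture, luciferase substrate was added, plates held 15 min at room temperature, and luminescence read for 15 sec.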
Lassa entry inh – Lassa virus entry inhibition; Lassa virus pseudotype entry inhibition, cell reporter; Potency, µM (top dose mostly 37.9 µM), without a hit: at the top dose activity change, negative = inhibition, hits mostly inhibitors; 300,000 tested, 1.2% active; calls by dose curve; tested in HEK293 cells; note: potency is the fitted concentration of half-maximal effect; nearly all actives have a fitted effect of over 50% in size
MARV entry inh – inhibitors of Marburg virus binding or cell entry; AID 540276; 300,000 tested, 1.8% active; Marburg virus pseudotyped entry inhibition, cell reporter; Potency, µM (titrated, usually from 37.8 µM), for inactives: top-dose activity change, negative = inhibition, actives largely listed as inhibitors; calls by dose curve; tested in HEK293 cells; note: potency is the fitted concentration of half-maximal effect
FMDV inh – foot and mouth disease virus antiviral activity | FMDV antiviral cell-based qHTS | Potency, µM (top dose mostly 57.9 µM), inactives show at the top dose activity change, negative = inhibition, usual class: inhibitors | 410,000 tested, 1.2% active | AID 1159524; calls by dose curve; tested in HEK293T cells; note: read-out not given here; potency is the fitted concentration of half-maximal effect; nearly all actives have a fitted effect of over 45% in size
Active calls of the source: *; ? = inconclusive; . = no result shown; [ ] = dose if it differs, or a comment. The list is not random: actives were taken first. Their share in the collection is about 7.9%. % is set by controls: 0 for no effect and ±100 for the full control effect.

SMILES	HCMV inh	HCV inh	Lassa entry inh	MARV entry inh	FMDV inh
CCNc1ncc2nc(-c3ccccc3)c(=O)n(Cc3cccs3)c2n1	.	.	.	.	-2%
Cc1oc(-c2cccc(Cl)c2)nc1Cn1c(SCc2ccccc2F)nc2ccncc21	25	.	22%[46.1 µM]	?	-7%
O=C(NCCCN1CCc2ccccc2C1)C1CCN(c2nnc(-n3cccc3)s2)CC1	2	?	6%	15µM*	-30%
CCN(CC)CCNC(=S)NC(=O)c1cn(-c2ccccc2)nc1-c1ccc(OC)cc1	?	22µM*	.	.	-6%
COc1ccc2cc([C@@H](C)C(=O)O)ccc2c1	51	32%	.	.	2.2µM*
COc1ccc(Cl)cc1NC(=O)CCCS(=O)(=O)c1nc(-c2ccc(OC)c(OC)c2)cc(C(F)(F)F)n1	-99*	.	-4%[46.1 µM]	?	?
CCOc1ccc(C(=O)CCC(=O)N2CCN(c3ccccc3O)CC2)cc1	-21	?	?	?	35µM*
O=C(COc1ccc2ccccc2c1)Nc1ccncc1	-100*	?	-1%	-4%[46.1 µM]	-13%
COc1ccc(OC)c(C(=O)C(=O)c2cc(OC)ccc2OC)c1	-2	?	-4%	?	-27%
CC(C)(CC(=O)O)CC(=O)N1CCN(c2nc3ccc(Cl)cc3s2)CC1	.	9%	.	.	3%
Cc1ccc([C@H]2C[C@H](n3cc(COC(=O)c4ccccc4)nn3)[C@@H](O)CN2C(=O)c2cccs2)cc1	-8	.	.	.	-1%
CCOc1ccc(C(C)NC(=O)c2ccc3c(c2)NC(=O)C(C)S3)cc1OCC (stereo not drawn)	-13	-1%	.	.	?
O=C1NC[C@H](Cc2ccccc2)N(C[C@H]2CCCN2C[C@H](Cc2ccccc2)N2C[C@H](Cc3ccccc3)N(CC3CCCCC3)C(=O)C2=O)C1=O	-8	8.9µM*	.	.	?
O=C(CNc1cccc2ccccc12)N/N=C/c1ccc[nH]1	-68*	1µM*	?	?	-7%
Cc1ccc(NC(=O)CSc2nc(=O)n(CCN3CCOCC3)c3c2CCC3)cc1Cl	-31	.	-12%[46.1 µM]	.	?
O=C(CCCN1C(=O)C2CC=CCC2C1=O)Nc1ccccc1F (stereo not drawn)	12	7%	.	.	5%
CCC1NC(=O)c2cccnc2-n2c1nc1ccc(OC)cc1c2=O (stereo not drawn)	10	.	.	.	-21%
COc1ccc(Br)cc1C(=O)Nc1cc(C)cc(C)c1	-37	5.6µM*	3%	19%	-23%
COC(=O)c1ccc(-c2ccc(OC)c([C@H]3[C@H]4C=CC[C@@H](C)[C@@H]4C(=O)N3Cc3ccccc3)c2)cc1	9	19%	.	.	-28%
Cc1cccc(N2CCN(C(=O)CN3C(=O)COc4ccc(S(=O)(=O)N5CCCCCC5)cc43)CC2)c1C	-73*	.	6%[46.1 µM]	1%[46.1 µM]	-22%
O=C(Nc1ccc2nc(SCC(=O)N3CCOCC3)sc2c1)c1ccc(F)cc1	-31	.	19%[46.1 µM]	?	-16%
CC1(C)OC(c2ccccc2)=C/C(=C\C=N\NC(=O)c2ccncc2)O1	-64*	-25%	-7%	-27%[46.1 µM]	-20%
COc1ccc(OC)c2c1C(=O)C(Cl)=C(Cl)C2=O	-91*	?	.	.	20µM*
O=C(c1ccc(CSc2nc3ccncc3[nH]2)cc1)N1CCCCC1	10	1%[8.37 µM]	-12%	-6%	-14%
Cc1ccc(NC(=O)CSc2nn(-c3ccc(Cl)cc3)c(=S)s2)cc1S(=O)(=O)N(C)C	-83*	13µM*	11µM*	?	?
SMILES	HCMV inh	HCV inh	Lassa entry inh	MARV entry inh	FMDV inh
O=C(CSc1nnc(-c2ccc(F)cc2)c2ccccc12)Nc1ccccc1	-63*	-27%	-11%	0%	2%
CCCNC(=O)c1sc2c(c1C(=O)Nc1ccccn1)CCCC2	?	10µM*	-18%	?	-27%
C/C=C(/CCC1NCCc2c1[nH]c1ccccc21)[Si](C)(C)C (stereo not drawn)	26	?	?	?	28µM*
COc1ccc(C2=NN(CN3C(=O)C(=O)c4ccccc43)C(c3ccc(C)cc3)C2)cc1 (stereo not drawn)	-25	-23%	-9%	-9%	27%
O=C(Nc1cccc(-c2cccc(F)c2)c1)C1CCN(C2CCOCC2)CC1	0	13µM*	.	.	-14%
COc1ccc(/C=C2/CCC(CN3CCOCC3)C2=O)cc1 (stereo not drawn)	-98*	5µM*	13µM*	?	18µM*
CCOC(=O)c1cccc2c1-c1ccccc1/C2=N/O	-71*	-34%	-3%	0%	.
CCN(CC)c1ccc(N=Cc2c(O)n(CCc3ccc(OC)c(OC)c3)c(=O)[nH]c2=O)cc1	31	16%	?	2.8µM*	6.3µM*
Cc1ncc(CO)c2c1Oc1nc(-c3ccccc3)nc(SCC(=O)Nc3cccc(O)c3)c1C2	-3	?	.	.	-14%
Cc1onc(-c2c(F)cccc2Cl)c1-c1nnc(-c2ccc(C(F)(F)F)cc2)o1	?	-42%	?	?	?
CCOC(=O)c1cc(NC(=O)c2ccc(C)cc2)c(=O)n2c1oc1ccccc12	-5	.	8%[46.1 µM]	-4%[46.1 µM]	-1%
COc1cccc(C(=O)/C=C/Nc2cccc(O)c2)c1	128	-3%	2.9µM*	?	13µM*
CCCCNC(=O)CCn1c(=O)c2cccn2c2cccnc21	1	.	12%[46.1 µM]	.	-2%
O=C(N/N=C(\c1ccccc1)c1ccccn1)c1ccccc1Cl	-114*	?	?	?	?
COc1ccc(CC2(C)OC(c3ccc(C)c([N+](=O)[O-])c3)=NN2C(C)=O)cc1 (stereo not drawn)	-9	?	0.79µM*	?	?
CN(C)c1ccc(C=C(C#N)C(=O)c2ccccc2)cc1Br	-18	.	.	.	-1%
O=C(NCc1ccccc1Cl)c1ccc2c(c1)ncn2-c1cccc(F)c1	-31	.	12%[46.1 µM]	.	30%
CCOC(=O)N1CCN(C(=O)c2oc3ccc(S(=O)(=O)N4CC(C)CC(C)C4)cc3c2C)CC1 (stereo not drawn)	?	?	14%	?	?
COc1ccc(C2CC(c3ccccc3Br)=NN2c2ccc(S(N)(=O)=O)cc2)cc1 (stereo not drawn)	18	11µM*	.	.	0%
COc1ccc(OC)c(NC(=O)Cn2c(=O)cc(C)c3c(C)nn(-c4cccc(Cl)c4C)c32)c1	?	.	1%[46.1 µM]	.	-30%
COc1cccc(Cn2c(=O)cnc3cnc(Oc4ccccc4)nc32)c1	.	.	.	.	-17%
CSc1ncc(CN2CCCCC2C(=O)Nc2ccc(Oc3ccccc3)nc2)cn1 (stereo not drawn)	-30	?	-5%	5.6µM*	-16%
CC(=O)c1ccc(-c2ccc(C(=O)NCC(c3ccc(F)cc3)N3CCOCC3)o2)cc1 (stereo not drawn)	5	-13%	-13%	?	-16%
CC(C)Cc1nc2cc(NS(=O)(=O)N(C)C)cc(C(=O)N3CCc4sccc4C3)c2n1C	.	.	.	.	36%
CC(=O)O[C@@H]1C[C@H]2C(C)(C)C(=O)C=C[C@]2(C)[C@H]2CC[C@@]3(C)[C@H](c4ccoc4)OC(=O)[C@H]4O[C@]43[C@@]21C	-79*	?	18µM*	?	16µM*
Cc1noc(C)c1CSc1nc2sc3c(c2c(=O)n1C)CCCC3	?	?	5%	?	-11%
O=C(Nc1ccc(Cl)cc1)Nc1ccc(S(=O)(=O)Nc2ncccn2)cc1	?	14%	.	.	-3%
NS(=O)(=O)c1cccc(NC(=O)CSc2nn(-c3ccccc3)c(=S)s2)c1	-20	?	?	?	?
